From PubChem BioAssay
Insulin prom up: insulin promoter activators in MIN6 cells, imaging, high-content screening, mouse beta cells. MIN6 insulin promoter-GFP reporter; active compounds read high. z-score at 5 µM. 0.3% of 190,000 active. AID 1625, 2009;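 active = z-score above 3 at 5 µM with at least 500 cells counted in the well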
DTT redox prof: compounds producing H2O2 with reducing agent – biochemical, NIH compound library profiling, artefact control for MLSCN library redox annotation, primary screen; 0.03% of 200,000 active; DTT-dependent redox cycling H2O2, phenol red/HRP absorbance; 100% = 100 µM peroxide control, 0% = buffer; activation, % at 10 µM;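 active = activation of at least 50% relative to the plate's high and low controls in the primary single-dose screen; inactive = activation below 50%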;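 also: compound incubated with DTT at 0.8 mM final as the reducing agent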
NCF1 inh: p47phox/p22phox peptide binding inhibitors, primary screen, biochemical, uHTS, NADPH oxidase regulatory subunit. Neutrophil cytosol factor 1 (Homo sapiens), P14598. fluorescence polarization, 2 h. inhibition, % at 24.7 µM. 0.53% of 220,000 active. AID 1274, 2008;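 active = inhibition above about 30%, limit read from the data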
Target sequence (P14598 whole entry, looked up): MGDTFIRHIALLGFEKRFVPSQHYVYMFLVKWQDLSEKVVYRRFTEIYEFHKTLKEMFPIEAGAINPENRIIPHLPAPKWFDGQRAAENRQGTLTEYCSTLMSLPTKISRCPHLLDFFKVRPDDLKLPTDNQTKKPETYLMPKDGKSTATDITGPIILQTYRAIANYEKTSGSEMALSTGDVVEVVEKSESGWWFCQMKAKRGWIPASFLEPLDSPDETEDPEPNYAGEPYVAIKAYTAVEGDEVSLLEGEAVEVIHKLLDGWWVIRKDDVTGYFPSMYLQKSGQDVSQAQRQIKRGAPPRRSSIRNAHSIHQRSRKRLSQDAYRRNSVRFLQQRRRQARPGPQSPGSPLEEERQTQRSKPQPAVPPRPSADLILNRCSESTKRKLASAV
Autophagy mod: autophagy modulators in MEF cells, primary screen, imaging, high-content, MEF GFP-LC3; MEF GFP-LC3 puncta imaging; test concentration mostly 10 µM; calls only at 10 µM (by protocol); 0.98% of 190,000 active; AID 463193, 2010;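 active = percentage of spot-positive cells more than 3 SD above its plate mean, without a fluorescence outlier flag or 80% toxicity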
Efa HMGR inh: inhibitors of E. faecalis class II HMGR, primary screen, biochemical, Enterococcus faecalis; 0.41% of 190,000 active; purified E. faecalis HMGR, NADPH absorbance 340 nm kinetic; HMG-CoA reductase (Enterococcus faecalis, mvaE); inhibition, % at 10 µM;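 active = inhibition above a set limit, the median over all tested compounds plus 3 SD, cut at about 9.5% in these data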;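 also: enzyme runs in reverse so mevalonate oxidation gives rising NADPH absorbance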
Arbovirus inh: antivirals against arbovirus infection, primary screen, cell-based, full library, 10K replicate subset; arbovirus infection cell-based antiviral screen; AID 1251, 2008; 0.37% of 200,000 active; inhibition, % at 10 µM; in the data active = inhibition above about 30%
Hits are given with their value; - = inactive; . = no result shown; + = active, no number. Most compounds without a hit are left out; they make up all but 2.2% or so of the library.

SMILES	Insulin prom up	DTT redox prof	NCF1 inh	Autophagy mod	Efa HMGR inh	Arbovirus inh
COC(=O)c1sccc1NC(=O)Nc1cccc(F)c1	-	-	-	-	-	-
Cc1ccc(S(=O)(=O)c2cccc(S(=O)(=O)N3CCOCC3)c2)cc1S(=O)(=O)N1CCOCC1	-	-	-	-	-	-
Cc1ccc(S(=O)(=O)n2nnc3ccccc32)c(C)c1C	-	-	-	-	-	-
CCn1nc([N+](=O)[O-])c2c(-c3nc4ccccc4o3)c(N)n(CCCOC)c2c1=O	-	-	-	+	-	-
COc1ccc(Cn2nnnc2CN2CCC(O)(c3ccc(F)cc3)CC2)cc1	-	-	-	-	-	-
O=C(N/N=C/c1ccc([N+](=O)[O-])o1)c1cc(-c2ccc(-c3ccccc3)cc2)nc2ccccc12	-	-	-	-	-	-
N#C/C(C(=O)Oc1ccccc1)=C1/Nc2ccccc2-c2ccccc21	-	-	-	+	-	-
COc1ccccc1C(=O)NC1CCCCCCC1	.	-	-	+	-	-
CCN1CCN(c2ccc(NC(=O)c3cccc(F)c3)cc2Cl)CC1	-	-	-	-	10	-
CCOC(=O)c1c(NC(=O)CN2C(=O)NC3(CCCCC3C)C2=O)sc(C)c1C (centres undefined)	-	-	-	-	-	-
Nc1nc(SCc2ccc(Cl)cc2Cl)nc2nc3c(cc12)CCCC3	-	-	-	+	-	-
COc1ccc(C(=O)N2c3ccc(F)cc3CCC2C)cc1OC (centres undefined)	-	-	-	-	-	-
CCOC(=O)CCC(NC(=O)CCCCCCCC(=O)NC(CCC(=O)OCC)C(=O)OCC)C(=O)OCC (centres undefined)	-	-	-	-	-	-
O=S(=O)(/N=C(/Nc1ccc(Cl)cc1Cl)c1ccccc1)c1cccs1	-	-	-	-	-	-
CC(C)CNC(=O)c1ccccc1NC(=O)CCSc1ccccc1	-	-	-	-	-	-
Cc1ccccc1OCc1n[nH]c(=S)n1Cc1ccccc1	-	-	-	+	-	-
C=CCN1C(=O)/C(=C2/Sc3ccc(OC)cc3N2C)SC1=Nc1cccc(O)c1	-	-	-	+	-	-
COc1ccc(Nc2ncccc2C(=O)Nc2ccccc2)cc1	-	-	-	+	-	-
COc1ccc(-c2nc3scc(-c4ccc(OC)c(OC)c4)c3c(=O)o2)cc1	-	-	-	+	-	-
COc1ccc(-c2cc(C3CC3)nc(SCC(=O)c3cccs3)c2C#N)cc1	-	-	-	+	-	-
CNC(=O)OCc1cccc(COC(=O)NC)n1	.	-	39	-	-	-
Cc1ccc(SCCNC(=S)Nc2ccccc2)cc1	-	-	-	-	-	-
COc1ccc(OC)c(Cc2nnc(CCC(=O)NCc3ccsc3)o2)c1	-	-	-	-	9.7	-
CN(C(=O)CSCC(=O)O)C1CCCCC1	-	-	-	-	-	-
Cc1cc(CNC(=O)CC2C(=O)NCCN2Cc2ccccc2C(F)(F)F)on1 (centres undefined)	-	-	-	-	-	-
SMILES	Insulin prom up	DTT redox prof	NCF1 inh	Autophagy mod	Efa HMGR inh	Arbovirus inh
Cc1ccc(-c2cc(-c3ccccc3)no2)c(O)c1	-	-	-	-	-	36
CCC(=O)Nc1ccc2ccccc2c1	.	-	-	-	-	-
CN1/C(=C\C=C2/SC(=S)N(CC(=O)O)C2=O)C(C)(C)c2ccccc21	-	-	-	-	-	-
CCOC(=O)c1cccc(-n2c(-c3ccc(OC)cc3)nc3nc4ccccc4nc32)c1	-	-	-	-	-	-
COc1ccc(-c2nnc(-c3cc4c(ccc5ccccc54)oc3=O)o2)cc1	-	-	32	-	-	-
CC1CCc2cc(F)ccc2N1C(=O)c1ccc2c(c1)OCO2 (centres undefined)	-	-	-	+	-	-
COc1ccc(Oc2ccc(S(=O)(=O)N3CCCCC3)cc2S(=O)(=O)N2CCCCC2)cc1	-	.	-	.	.	36
O=C(OCC(=O)c1ccc(Cl)cc1Cl)c1ccc2c(c1)C(=O)N(c1cccc3ncccc13)C2=O	-	-	-	-	-	-
CN(C)CCNC(=O)/C(=C/c1ccc(-c2ccc(Cl)cc2)o1)NC(=O)c1ccccc1	-	-	-	-	-	-
CCSc1nnc(NC(NC(C)=O)(C(F)(F)F)C(F)(F)F)s1	-	-	-	-	-	-
